According to PubChem BioAssay (EPA / NIEHS):
Activity calls are given as the source filed them. The calls were made as follows: active = hit-call score of the fitted dose curve at least 0.9, where 1 is the maximum; inactive = score below 0.9.

Key:
[1] = ATG_GLI_CIS: Attagene CIS-FACTORIAL HepG2 Assay for human Zinc Finger Protein GLI1 (AID 2282945); settings: HepG2, Attagene cis-factorial reporter mRNA, GLI element; actives raise or lower the signal
Method in brief: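 Bidirectional curve fits relative to DMSO, using reporter mRNA levels from RT-PCR plus capillary electrophoresis. Cells were HepG2 transiently carrying cis-regulated reporter constructs, harvested 24 h after dosing.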

[2] = molecular target: Bile acid receptor (Homo sapiens) (UniProt Q96RI1); assay: ATG_IR1_CIS: Attagene CIS-FACTORIAL HepG2 Assay for human Nuclear Receptor Subfamily 1 Group H Member 4 (NR1H4), IR1 submotif (AID 2282946); settings: IR1 reporter transcription, actives raise or lower the signal
Method in brief: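 Cells (human HepG2) carry transiently transfected cis-promoter reporter transcription units. Compounds are incubated 24 h, total RNA is reverse-transcribed and amplified, and labelled fragments are resolved by capillary electrophoresis. Curves use DMSO as baseline.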

[3] = ATG_GRE_CIS: Attagene CIS-FACTORIAL HepG2 Assay for human Glucocorticoid Response Elements (GRE) (AID 2282947); settings: HepG2 GRE cis-reporter, Attagene multiplex mRNA; actives raise or lower the signal
Method in brief: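 Transient MRTU transfection of human HepG2 liver cells; cis-regulated reporters report endogenous factors. 24 h dosing → RNA isolation → RT-PCR → 6-FAM primer extension → HpaI cut → CE fragment analysis. Bidirectional fit, DMSO negative control.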

[4] = ATG_M_32_CIS: Attagene CIS-FACTORIAL HepG2 Assay for M32 Transcription Factor (Internal Marker) (AID 2282949); settings: HepG2 Attagene cis-factorial M32 reporter, mRNA; actives raise or lower the signal;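 also: background control marker of the multiplexed CIS panel rather than a real target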
Method in brief: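 Fluorescent capillary electrophoresis peaks of HpaI-digested, FAM-labelled RT-PCR reporter products give the signal. Source: transiently transfected human liver HepG2 cells, 24 h after chemical dosing; bidirectional fitting against DMSO.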

[5] = ATG_M_06_CIS: Attagene CIS-FACTORIAL HepG2 Assay for M06 Transcription Factor (Internal Marker) (AID 2282950); settings: HepG2 Attagene CIS-FACTORIAL M06 internal marker reporter; actives raise or lower the signal
Method in brief: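 Cells (HepG2, transiently carrying cis-driven reporter units) receive chemical for 24 h before RNA isolation. Reporter cDNA is PCR-amplified, FAM-labelled by primer extension, HpaI-digested and sized on a capillary analyser.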

[6] = molecular target: Hepatocyte nuclear factor 6 (Homo sapiens) (UniProt Q9UBC0); assay: ATG_HNF6_CIS: Attagene CIS-FACTORIAL HepG2 Assay for human Hepatocyte Nuclear Factor 6 (HNF6) (AID 2282952); settings: HepG2 Attagene cis-factorial HNF6 reporter transcription; actives raise or lower the signal
Method in brief: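 Cells are HepG2 carrying transiently transfected cis-promoter reporter units. Treatment lasts 24 h, after which reporter transcripts are reverse-transcribed, amplified, FAM-labelled and sized by capillary electrophoresis. DMSO serves as baseline.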

[7] = molecular target: Heat shock factor protein 1 (Homo sapiens) (UniProt Q00613); assay: ATG_HSE_CIS: Attagene CIS-FACTORIAL HepG2 Assay for human Heat Shock Transcription Factor 1 (HSE) (AID 2282953); settings: HepG2 HSE cis-reporter, Attagene RNA transcription; actives raise or lower the signal
Method in brief: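 Liver-derived HepG2 cells carry transiently introduced multiple reporter units governed by cis promoters. Reporter RNA measured 24 h post-dose through reverse transcription, PCR amplification, fluorescent labelling and capillary electrophoresis, normalised to DMSO.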

[8] = ATG_MRE_CIS: Attagene CIS-FACTORIAL HepG2 Assay for human Metal Responsive Element (MRE) (AID 2282954); settings: HepG2 MRE cis-reporter transcription, Attagene multiplex; actives raise or lower the signal
Method in brief: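 Transient MRTU transfection of HepG2 (FuGene 6); 24 h dosing; total RNA → oligo(dT) RT, PCR, 6-FAM primer extension, HpaI cut, CE. Bidirectional fit vs DMSO.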

[9] = ATG_PBREM_CIS: Attagene CIS-FACTORIAL HepG2 Assay for human Phenobarbital-responsive Enhancer Module (PBREM) (AID 2282955); settings: HepG2 PBREM cis-reporter, Attagene multiplexed transcription; actives raise or lower the signal
Method in brief: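 Multiplexed cis-reporter readout in human hepatoma HepG2 cells; PBREM-regulated transcript quantified after 24 h exposure by fluorescent RT-PCR fragment analysis. Signal changes up or down fitted relative to DMSO.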

[10] = molecular target: Paired box protein Pax-6 (Homo sapiens) (UniProt P26367); assay: ATG_Pax6_CIS: Attagene CIS-FACTORIAL HepG2 Assay for human Paired Box 6 (PAX6) (AID 2282956); settings: HepG2 CIS-FACTORIAL PAX6 reporter transcription, RNA readout; actives raise or lower the signal
Method in brief: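 HepG2 cells transiently transfected with multiplexed cis-promoter reporter units (endogenous TF activity) were dosed for 24 h. Reporter mRNA was quantified by RT-PCR, 6-FAM labeling, HpaI digestion and capillary electrophoresis; bidirectional fitting versus DMSO baseline.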

[11] = ATG_PXRE_CIS: Attagene CIS-FACTORIAL HepG2 Assay for human Pregnane X Receptor Element (PXRE) (AID 2282957); settings: HepG2 Attagene CIS-FACTORIAL PXRE reporter, mRNA; actives raise or lower the signal
Method in brief: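 Multiplexed cis-reporter assay in transiently transfected human HepG2 cells; 24 h chemical exposure. Reporter transcripts quantified by RT-PCR with fluorescent labeling and capillary electrophoresis.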

[12] = ATG_PPRE_CIS: Attagene CIS-FACTORIAL HepG2 Assay for human Peroxisome Proliferator-activated Response Element (PPRE) (AID 2282958); settings: HepG2 PPRE cis-element reporter, Attagene transcription factor profiling; actives raise or lower the signal
Method in brief: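 DMSO served as negative control and baseline for bidirectional curve fitting. Signal came from PPRE-regulated reporter mRNA in HepG2 cells, measured 24 h post-dosing by RT-PCR, 6-FAM primer extension and capillary electrophoresis.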

[13] = ATG_RORE_CIS: Attagene CIS-FACTORIAL HepG2 Assay for human RAR-related Orphan Receptor Element (RORE) (AID 2282959); settings: HepG2 Attagene cis-factorial RORE reporter, mRNA; actives raise or lower the signal
Method in brief: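 Transfect HepG2 with MRTUs; treat 24 h; extract RNA; RT with oligo(dT); PCR with reporter-specific primers; 6-FAM primer extension; HpaI digest 2 h at 37 C; capillary electrophoresis. Fit vs DMSO, bidirectional.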

[14] = ATG_Sox_CIS: Attagene CIS-FACTORIAL HepG2 Assay for human SRY-box transcription factor (SOX) (AID 2282960); settings: HepG2 Attagene cis-factorial SOX reporter, mRNA; actives raise or lower the signal
Method in brief: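 Fluorescence-labelled cDNA fragments from reporter transcripts, sized by CE, give the signal. Cells: HepG2, transiently transfected with cis-regulated reporter units. Exposure 24 h; DMSO negative control; bidirectional curve fitting.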

[15] = molecular target: Transcription factor Sp1 (Homo sapiens) (UniProt P08047); assay: ATG_Sp1_CIS: Attagene CIS-FACTORIAL HepG2 Assay for human Specificity Protein 1 (Sp1) (AID 2282961); settings: HepG2 Sp1 cis-reporter transcription, actives raise or lower the signal
Method in brief: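 Chemicals are dosed onto HepG2 cells transfected with multiple cis-promoter reporter constructs, and after 24 h reporter RNA is reverse-transcribed, PCR-amplified and resolved by capillary electrophoresis for fluorescence quantitation; activity is scored up or down against DMSO.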

[16] = ATG_SREBP_CIS: Attagene CIS-FACTORIAL HepG2 Assay for human Sterol Regulatory Element Binding (SREBP) (AID 2282962); settings: HepG2 Attagene cis-factorial SREBP reporter, mRNA; actives raise or lower the signal
Method in brief: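 HepG2 cells transiently transfected with multiplexed cis-element reporter units report endogenous transcription factor activity. After 24 h of chemical exposure, reporter mRNA was quantified by RT-PCR, 6-FAM labelling, HpaI digestion and capillary electrophoresis; bidirectional fits used DMSO as baseline.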

[17] = molecular target: Signal transducer and activator of transcription 3 (Homo sapiens) (UniProt P40763); assay: ATG_STAT3_CIS: Attagene CIS-FACTORIAL HepG2 Assay for human Signal Transducer and Activator of Transcription 3 (STAT3) (AID 2282963); settings: HepG2, Attagene cis-factorial STAT3 reporter transcription; actives raise or lower the signal
Method in brief: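 Endogenous STAT3-responsive cis-element activity was read in transiently transfected HepG2 cells after 24 h treatment. Reporter transcripts were quantified via RT-PCR and capillary electrophoresis, with DMSO as negative control and bidirectional curve fitting.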

[18] = ATG_TA_CIS: Attagene CIS-FACTORIAL HepG2 Assay for human TA Basal Promoter (AID 2282964); settings: HepG2 Attagene CIS-factorial TA basal promoter reporter; actives raise or lower the signal
Method in brief: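 Background internal-marker endpoint from a 52-component HepG2 cis-reporter panel. Cells treated 24 h; reporter transcripts quantified via RT-PCR and CE fluorescence against DMSO baseline.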

[19] = molecular target: Hypoxia-inducible factor 1-alpha (Homo sapiens) (UniProt Q16665); assay: ATG_HIF1a_CIS: Attagene CIS-FACTORIAL HepG2 Assay for human Hypoxia Inducible Factor 1 (HIF1A) (AID 2282951); settings: HepG2 Attagene cis-factorial HIF1a reporter transcription; actives raise or lower the signal
Method in brief: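 Cis-element reporter constructs were transiently transfected into HepG2 cells, which were treated for 24 h; reporter RNA was reverse-transcribed, amplified, labelled and resolved by capillary electrophoresis.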

[20] = ATG_ISRE_CIS: Attagene CIS-FACTORIAL HepG2 Assay for human Interferon Regulatory Factor 1 (IRF1) binding to an Interferon-Stimulated Response Element (ISRE) (AID 2282948); settings: HepG2 ISRE cis-reporter (Attagene), mRNA transcription readout; actives raise or lower the signal
Method in brief: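 HepG2 cells transiently transfected with multiplexed cis-promoter reporter units; after 24 h compound exposure, reporter mRNA quantified by RT-PCR, FAM labelling, HpaI digestion and capillary electrophoresis. Bidirectional fit versus DMSO baseline.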

Measured: AC50

Chain of Bile acid receptor (Homo sapiens) (Q96RI1 whole entry, looked up, the tested form may be a part): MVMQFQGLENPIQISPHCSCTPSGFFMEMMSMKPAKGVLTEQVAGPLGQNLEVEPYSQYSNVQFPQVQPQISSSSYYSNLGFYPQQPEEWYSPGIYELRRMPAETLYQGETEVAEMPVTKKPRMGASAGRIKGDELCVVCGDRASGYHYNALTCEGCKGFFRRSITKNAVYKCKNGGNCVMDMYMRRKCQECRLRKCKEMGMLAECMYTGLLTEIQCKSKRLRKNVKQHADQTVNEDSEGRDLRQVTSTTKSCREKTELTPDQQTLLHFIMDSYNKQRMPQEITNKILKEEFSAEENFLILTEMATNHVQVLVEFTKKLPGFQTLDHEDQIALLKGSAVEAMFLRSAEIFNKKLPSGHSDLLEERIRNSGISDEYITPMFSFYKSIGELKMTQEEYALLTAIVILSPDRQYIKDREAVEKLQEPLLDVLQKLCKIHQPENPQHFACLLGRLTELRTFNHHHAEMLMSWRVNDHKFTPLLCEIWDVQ
Chain of Signal transducer and activator of transcription 3 (Homo sapiens) (P40763 whole entry, looked up): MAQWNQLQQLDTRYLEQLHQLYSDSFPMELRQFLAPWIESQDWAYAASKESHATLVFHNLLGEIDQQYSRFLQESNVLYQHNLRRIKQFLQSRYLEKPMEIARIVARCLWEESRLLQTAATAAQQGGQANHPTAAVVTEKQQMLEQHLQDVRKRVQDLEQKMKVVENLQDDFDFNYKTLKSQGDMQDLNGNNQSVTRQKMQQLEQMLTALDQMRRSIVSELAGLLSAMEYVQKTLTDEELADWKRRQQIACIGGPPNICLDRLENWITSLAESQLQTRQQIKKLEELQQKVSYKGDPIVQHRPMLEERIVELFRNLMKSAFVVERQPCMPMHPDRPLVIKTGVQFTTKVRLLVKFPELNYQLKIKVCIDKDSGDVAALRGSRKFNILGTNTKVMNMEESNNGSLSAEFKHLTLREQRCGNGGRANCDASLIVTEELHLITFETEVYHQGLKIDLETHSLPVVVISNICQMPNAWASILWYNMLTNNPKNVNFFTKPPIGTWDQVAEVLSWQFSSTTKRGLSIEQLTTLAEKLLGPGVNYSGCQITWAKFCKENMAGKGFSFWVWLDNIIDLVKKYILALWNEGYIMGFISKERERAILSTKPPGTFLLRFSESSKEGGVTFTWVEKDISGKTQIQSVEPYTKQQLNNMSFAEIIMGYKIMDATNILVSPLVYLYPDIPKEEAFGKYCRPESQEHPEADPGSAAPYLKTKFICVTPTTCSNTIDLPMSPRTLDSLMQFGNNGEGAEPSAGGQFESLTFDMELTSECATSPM
Chain of Paired box protein Pax-6 (Homo sapiens) (P26367 whole entry, looked up): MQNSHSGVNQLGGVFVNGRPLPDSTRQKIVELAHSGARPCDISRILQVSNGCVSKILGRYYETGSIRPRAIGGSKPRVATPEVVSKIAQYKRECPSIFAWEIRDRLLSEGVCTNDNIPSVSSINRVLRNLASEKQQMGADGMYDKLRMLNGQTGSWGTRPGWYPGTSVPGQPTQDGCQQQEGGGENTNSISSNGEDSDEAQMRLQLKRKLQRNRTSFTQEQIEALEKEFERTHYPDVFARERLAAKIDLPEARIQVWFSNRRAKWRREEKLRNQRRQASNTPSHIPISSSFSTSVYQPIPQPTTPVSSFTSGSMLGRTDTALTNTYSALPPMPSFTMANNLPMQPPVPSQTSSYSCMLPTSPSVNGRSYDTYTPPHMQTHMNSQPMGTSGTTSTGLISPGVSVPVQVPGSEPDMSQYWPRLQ
Chain of Transcription factor Sp1 (Homo sapiens) (P08047 whole entry, looked up): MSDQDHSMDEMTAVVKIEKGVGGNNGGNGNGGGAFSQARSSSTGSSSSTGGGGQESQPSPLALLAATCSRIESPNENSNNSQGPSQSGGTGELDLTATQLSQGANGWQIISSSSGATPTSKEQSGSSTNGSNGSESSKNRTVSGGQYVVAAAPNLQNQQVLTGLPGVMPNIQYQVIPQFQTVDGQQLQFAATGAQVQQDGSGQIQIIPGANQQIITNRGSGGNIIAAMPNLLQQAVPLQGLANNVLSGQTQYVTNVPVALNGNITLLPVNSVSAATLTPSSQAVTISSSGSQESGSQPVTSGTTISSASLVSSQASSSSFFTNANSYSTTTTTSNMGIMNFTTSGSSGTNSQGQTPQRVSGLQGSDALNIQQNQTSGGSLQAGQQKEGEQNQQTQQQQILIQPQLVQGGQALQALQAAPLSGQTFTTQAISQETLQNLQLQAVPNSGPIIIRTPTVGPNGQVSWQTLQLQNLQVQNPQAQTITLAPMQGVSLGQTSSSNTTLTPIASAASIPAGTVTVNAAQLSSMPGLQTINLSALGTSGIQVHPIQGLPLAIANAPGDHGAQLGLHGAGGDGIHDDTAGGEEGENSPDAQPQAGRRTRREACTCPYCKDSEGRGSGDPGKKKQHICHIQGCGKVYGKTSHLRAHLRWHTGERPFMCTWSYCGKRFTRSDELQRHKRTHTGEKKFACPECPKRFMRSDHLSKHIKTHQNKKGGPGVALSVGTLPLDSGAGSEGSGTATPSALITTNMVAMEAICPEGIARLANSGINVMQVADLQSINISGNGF
Chain of Hepatocyte nuclear factor 6 (Homo sapiens) (Q9UBC0 whole entry, looked up): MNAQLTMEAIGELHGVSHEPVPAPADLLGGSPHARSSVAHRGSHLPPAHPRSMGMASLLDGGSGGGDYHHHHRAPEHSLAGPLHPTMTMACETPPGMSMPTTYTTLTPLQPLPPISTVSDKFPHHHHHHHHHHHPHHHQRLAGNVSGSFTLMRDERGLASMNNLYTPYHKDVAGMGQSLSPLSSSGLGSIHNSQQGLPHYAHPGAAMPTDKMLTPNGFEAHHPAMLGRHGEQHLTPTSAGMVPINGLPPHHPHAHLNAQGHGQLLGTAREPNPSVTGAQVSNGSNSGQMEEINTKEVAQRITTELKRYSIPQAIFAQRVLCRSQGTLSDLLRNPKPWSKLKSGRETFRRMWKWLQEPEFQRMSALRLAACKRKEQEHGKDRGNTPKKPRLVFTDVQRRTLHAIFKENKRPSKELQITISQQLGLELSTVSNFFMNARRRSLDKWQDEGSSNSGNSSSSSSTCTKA
Chain of Heat shock factor protein 1 (Homo sapiens) (Q00613 whole entry, looked up): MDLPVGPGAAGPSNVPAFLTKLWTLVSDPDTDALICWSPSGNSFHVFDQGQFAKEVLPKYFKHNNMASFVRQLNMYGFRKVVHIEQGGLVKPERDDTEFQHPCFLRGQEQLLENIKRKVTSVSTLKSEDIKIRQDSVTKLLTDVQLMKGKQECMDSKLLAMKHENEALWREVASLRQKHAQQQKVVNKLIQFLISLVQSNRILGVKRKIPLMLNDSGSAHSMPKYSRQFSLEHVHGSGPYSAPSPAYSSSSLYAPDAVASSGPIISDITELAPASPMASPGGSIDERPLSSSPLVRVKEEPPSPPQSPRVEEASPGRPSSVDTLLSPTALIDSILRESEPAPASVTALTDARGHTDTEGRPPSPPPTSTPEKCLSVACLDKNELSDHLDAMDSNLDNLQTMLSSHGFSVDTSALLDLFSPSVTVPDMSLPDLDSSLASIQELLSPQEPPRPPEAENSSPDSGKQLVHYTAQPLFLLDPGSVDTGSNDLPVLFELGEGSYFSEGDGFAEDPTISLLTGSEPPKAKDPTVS
Chain of Hypoxia-inducible factor 1-alpha (Homo sapiens) (Q16665 whole entry, looked up): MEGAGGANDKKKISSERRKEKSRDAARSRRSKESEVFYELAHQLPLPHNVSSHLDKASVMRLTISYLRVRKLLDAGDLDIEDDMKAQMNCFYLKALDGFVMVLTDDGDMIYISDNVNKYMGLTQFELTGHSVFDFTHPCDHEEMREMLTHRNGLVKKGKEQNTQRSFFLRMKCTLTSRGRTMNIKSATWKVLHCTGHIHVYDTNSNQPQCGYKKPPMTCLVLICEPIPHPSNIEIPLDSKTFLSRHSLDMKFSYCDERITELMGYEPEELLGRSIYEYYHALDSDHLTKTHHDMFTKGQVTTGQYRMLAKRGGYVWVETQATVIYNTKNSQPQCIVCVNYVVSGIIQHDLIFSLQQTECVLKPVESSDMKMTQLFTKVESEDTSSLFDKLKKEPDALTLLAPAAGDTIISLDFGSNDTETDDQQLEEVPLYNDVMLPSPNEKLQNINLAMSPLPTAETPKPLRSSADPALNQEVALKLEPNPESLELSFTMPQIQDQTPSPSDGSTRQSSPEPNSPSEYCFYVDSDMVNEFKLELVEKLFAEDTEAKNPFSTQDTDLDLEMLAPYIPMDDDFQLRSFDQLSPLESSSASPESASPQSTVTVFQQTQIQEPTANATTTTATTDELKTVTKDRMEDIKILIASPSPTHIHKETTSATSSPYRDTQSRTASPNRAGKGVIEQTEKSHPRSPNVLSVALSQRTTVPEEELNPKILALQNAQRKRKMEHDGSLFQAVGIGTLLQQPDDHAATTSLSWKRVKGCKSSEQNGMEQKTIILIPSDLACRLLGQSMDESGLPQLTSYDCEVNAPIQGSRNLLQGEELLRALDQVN

CC1=CC2C3C=CC(C3)C2C1C (stereo unspecified)
active: [8] 65.8 µM | [11] 1.59 µM
not listed: [19] | [20]
inactive: all other assays above

CNS(=O)(=O)C(F)(F)C(F)(F)C(F)(F)C(F)(F)C(F)(F)C(F)(F)C(F)(F)C(F)(F)F
active: [19] 24.4 µM | [11] 10.4 µM
not listed: [8] | [20]
inactive: all other assays above

O=C(c1ccccc1)c1ccc(Cl)cc1
active: [7] 153 µM | [8] 57.5 µM | [9] 47.2 µM | [11] 27.5 µM
not listed: [18] | [19] | [20]
inactive: all other assays above

NCC(F)(F)C(F)(F)C(F)(F)C(F)(F)C(F)(F)C(F)(F)C(F)(F)C(F)(F)F
not listed: [10] | [19]
inactive: all other assays above
